Counter-ions that a name gives are not always drawn. ± gives the standard deviation of the averaged measurements.
Legend:
Experiment in all cases: cell viability (% of vehicle); higher = less cytotoxic
Conditions in all cases: 10 µM; 72 h
HCI01 = tested on: HCI01 (cells of a triple-negative basal-like breast cancer xenograft)
HCI03 = tested on: HCI03 (cells of an ER-positive luminal breast cancer xenograft)
HCI09 = tested on: HCI09 (cells of a triple-negative luminal androgen receptor type breast cancer xenograft)
HCI11 = tested on: HCI11 (cells of an ER-positive luminal breast cancer xenograft)
HCI13 = tested on: HCI13 (cells of an ER-positive luminal breast cancer xenograft)
HCI16 = tested on: HCI16 (cells of a triple-negative basal-like breast cancer xenograft)
UCD52 = tested on: UCD52 (cells of a triple-negative basal-like breast cancer xenograft)
WHIM2 = tested on: WHIM2 (cells of a triple-negative basal-like breast cancer xenograft)
WHIM30 = tested on: WHIM30 (cells of a triple-negative basal-like breast cancer xenograft)
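Further: PDX cells carrying CMV promoter-driven luciferase, viability read as total photon flux per second by IVIS imaging following D-luciferin, vehicle control 0.1% DMSO.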

Row | Compound | cell viability (HCI01) | cell viability (HCI03) | cell viability (HCI09) | cell viability (HCI11) | cell viability (HCI13) | cell viability (HCI16) | cell viability (UCD52) | cell viability (WHIM2) | cell viability (WHIM30)
1 | CCOc1nc2cccc(C(=O)O)c2n1Cc1ccc(-c2ccccc2-c2nn[nH]n2)cc1 [Candesartan] | 98 ± 5.4 | 122 | 93.6 ± 2.2 | 101 | 127.9 ± 1.2 | 109 | 82.15 ± 0.28 | 85.9 ± 7.9 | 112 ± 23
2 | COS(=O)(=O)[O-].C[N+]1(C)CCC(=C(c2ccccc2)c2ccccc2)CC1 [Diphemanil Methylsulfate] | 101 ± 3 | 121 | 97.8 ± 12 | 109 | 119 ± 5.8 | 84.7 | 94.5 ± 13 | 96.7 ± 19 | 161.9 ± 0.26
3 | CC(C)(C)NCC(O)COc1cccc2c1CCC(O)=N2.Cl (stereo not drawn) [Carteolol HCl] | 96.4 ± 13 | 144 | 97.3 ± 14 | 110 | 123 ± 1.9 | 115 | 114 ± 3.5 | 87.3 ± 17 | 116.5 ± 0.86
4 | CCN1CCN(C(=O)NC(C(=O)NC2C(=O)N3C2SC(C)(C)C3C(=O)[O-])c2ccccc2)C(=O)C1=O.[Na+] (stereo not drawn) [Piperacillin Sodium] | 109 ± 7.5 | 91.8 | 76.1 ± 26 | 92.6 | 88.4 ± 1.3 | 111 | 108 ± 17 | 105 ± 18 | 152 ± 15
5 | CC(C)(C)c1nc(-c2cccc(NS(=O)(=O)c3c(F)cccc3F)c2F)c(-c2ccnc(N)n2)s1 | 118 ± 12 | 125 | 98.9 ± 1.2 | 119 | 187 ± 54 | 73.6 | 122 ± 12 | 116 ± 4.4 | 91.4 ± 15
6 | CC(O)C1C(=O)N2C(C(=O)O)=C(SC3CNC(C(=O)N(C)C)C3)C(C)C12.O.O.O (stereo not drawn) [Meropenem trihydrate] | 104 ± 8.7 | 81.8 | 127 ± 32 | 92.4 | 95 ± 0.96 | 96.2 | 89.6 ± 5.1 | 99.4 ± 7.5 | 78.309 ± 0.071
7 | CC(=O)NC(CS)C(=O)O (stereo not drawn) [Acetylcysteine] | 91.6 ± 7.3 | 113 | 94.3 ± 16 | 90 | 97.3 ± 27 | 118 | 89.98 ± 0.47 | 124 ± 1.8 | 96.8 ± 14
8 | Nc1nc(N)nc(-c2cc(Cl)ccc2Cl)n1 [Irsogladine] | 92.7 ± 5.9 | 113 | 91.9 ± 16 | 89.7 | 102 ± 18 | 108 | 107 ± 4.4 | 114 ± 4.4 | 76.4 ± 4.1
9 | Cc1cccc(C)c1OCC(C)N.Cl (stereo not drawn) [Mexiletine HCl] | 127 ± 27 | 110 | 120 ± 46 | 123 | 122 ± 26 | 188 | 120 ± 7 | 129 ± 14 | 147 ± 1.7
10 | CC(NC(=O)C(O)C(C)C)C(=O)NC1C(=O)N(C)CCc2ccccc21 (stereo not drawn) | 144 ± 28 | 106 | 71.2 ± 7.3 | 119 | 102 ± 21 | 180 | 81 ± 20 | 69.98 ± 0.17 | 184 ± 11
11 | Br.CN(C)CCC[C@]1(c2ccc(F)cc2)OCc2cc(C#N)ccc21 [Citalopram hydrobromide] | 103 ± 25 | 138 | 93.7 ± 14 | 108 | 103 ± 6.7 | 129 | 106 ± 9 | 94.2 ± 24 | 87.9 ± 8.7
12 | CCCCCN(C)CCC(O)(P(=O)([O-])O)P(=O)(O)O.O.[Na+] [Ibandronate sodium] | 113 ± 30 | 93.2 | 107 ± 19 | 101 | 126 ± 20 | 138 | 115 ± 5.5 | 130 ± 14 | 128 ± 22
13 | CC(O)C1C(=O)N2C(C(=O)O)=C(SC3CNC(CNS(N)(=O)=O)C3)C(C)C12.O (stereo not drawn) [Doripenem Hydrate] | 103 ± 1.4 | 91.1 | 95.9 ± 7 | 84.3 | 84.8 ± 5.9 | 95.3 | 89.1 ± 5.5 | 93.6 ± 7.5 | 109 ± 5.1
14 | CCC1=C(C)CN(C(=O)NCCc2ccc(S(=O)(=O)NC(=O)NC3CCC(C)CC3)cc2)C1=O (stereo not drawn) [Glimepiride] | 158 ± 17 | 123 | 86.6 ± 14 | 147 | 93.2 ± 11 | 158 | 129 ± 3.5 | 105 ± 6.7 | 164.4 ± 0.77
15 | Nc1ccn([C@@H]2O[C@H](CO)[C@@H](O)C2(F)F)c(=O)n1 [Gemcitabine HCl] | 96.1 ± 22 | 109 | 93 ± 23 | 103 | 89.6 ± 16 | 107 | 133 ± 24 | 75.7 ± 7.1 | 105 ± 14
16 | Cc1ccc(C2OC(CO)C(O)C(O)C2O)cc1Cc1ccc(-c2ccc(F)cc2)s1 (stereo not drawn) [Canagliflozin] | 114 ± 6.5 | 150 | 55.8 ± 27 | 108 | 77.3 ± 21 | 124 | 76 ± 9.2 | 65.5 ± 51 | 110 ± 5.9
17 | Cc1onc(-c2ccccc2)c1-c1ccc(S(N)(=O)=O)cc1 [Valdecoxib] | 126 ± 28 | 126 | 85.3 ± 11 | 98 | 109 ± 1.1 | 99.8 | 74 ± 11 | 95.5 ± 4.2 | 78.92 ± 0.35
18 | CN(C)CC(c1ccc(O)cc1)C1(O)CCCCC1 (stereo not drawn) [Desvenlafaxine] | 84 ± 2.4 | 118 | 92.5 ± 18 | 80.5 | 90.1 ± 13 | 126 | 92.2 ± 9.2 | 79.9 ± 7.9 | 124 ± 7.7
19 | CN1C2CCCC1CC(NC(=O)c1nn(C)c3ccccc13)C2.Cl (stereo not drawn) [Granisetron HCl] | 116 ± 6.1 | 111 | 90.4 ± 1.8 | 97.6 | 96.2 ± 16 | 89.6 | 113 ± 3.7 | 88.1 ± 22 | 115 ± 16

Row | Compound | cell viability (HCI01) | cell viability (HCI03) | cell viability (HCI09) | cell viability (HCI11) | cell viability (HCI13) | cell viability (HCI16) | cell viability (UCD52) | cell viability (WHIM2) | cell viability (WHIM30)
20 | Cc1c(OCC(F)(F)F)ccnc1CS(=O)c1nc2ccccc2[nH]1 (stereo not drawn) [Dexlansoprazole] | 188 ± 46 | 149 | 94.9 ± 51 | 134 | 188 ± 57 | 170 | 143 ± 8.5 | 173 ± 16 | 186 ± 9.4
21 | O=C1c2ccccc2C(=O)C1c1ccccc1 [Phenindione] | 127 ± 33 | 142 | 104 ± 5.7 | 94.7 | 92.6 ± 26 | 114 | 104 ± 7.3 | 124 ± 13 | 159 ± 35
22 | CC(=O)OCC(=O)NCCCOc1cccc(CN2CCCCC2)c1.Cl [Roxatidine Acetate HCl] | 175 ± 22 | 118 | 121 ± 11 | 120 | 141 ± 22 | 131 | 95.5 ± 9.9 | 106 ± 3.1 | 128 ± 15
23 | NS(=O)(=O)c1cc(C(=O)O)c(NCc2ccco2)cc1Cl [Furosemide] | 108 ± 7.4 | 126 | 98.4 ± 8.6 | 105 | 89.1 ± 17 | 94.5 | 83.56 ± 0.16 | 98.3 ± 1.4 | 78.9 ± 6.2
24 | N#CC(=C1SCC(c2ccc(Cl)cc2Cl)S1)n1ccnc1 (stereo not drawn) [Luliconazole] | 131 ± 29 | 108 | 73.3 ± 15 | 90.6 | 70.2 ± 5.6 | 72.4 | 88.5 ± 4.3 | 97.1 ± 3.4 | 130 ± 7.6
25 | Cc1cccc(Nc2ccccc2C(=O)O)c1C [Mefenamic Acid] | 103 ± 23 | 102 | 118 ± 43 | 98.1 | 113 ± 6.7 | 90.9 | 94.4 ± 5.6 | 109 ± 6 | 112 ± 1.5
26 | CC#CCn1c(N2CCCC(N)C2)nc2c1c(=O)n(Cc1nc(C)c3ccccc3n1)c(=O)n2C (stereo not drawn) [Linagliptin (BI-1356)] | 160 ± 22 | 108 | 95.4 ± 7.2 | 142 | 105 ± 6.1 | 179 | 136 ± 2.3 | 111 ± 1.3 | 167 ± 7.3
27 | CCCCC(C)(O)C/C=C/[C@H]1[C@H](O)CC(=O)[C@@H]1CCCCCCC(=O)OC (mixture of isomers) [Misoprostol] | 95 ± 25 | 120 | 107 ± 12 | 101 | 123 ± 9.4 | 112 | 96.6 ± 8.3 | 93.1 ± 9.9 | 107 ± 4.6
28 | OCC(O)C(O)C(O)CO (stereo not drawn) [Xylitol] | 96.8 ± 14 | 133 | 101 ± 15 | 95.5 | 97 ± 3.2 | 101 | 101 ± 7.7 | 90.3 ± 14 | 83.1 ± 8.9
29 | CC(C)(C)c1cc(NC(=O)Nc2ccc(-c3cn4c(n3)sc3cc(OCCN5CCOCC5)ccc34)cc2)no1 [Quizartinib (AC220)] | 168 ± 27 | 112 | 81.5 ± 1.3 | 111 | 94 ± 17 | 127 | 146 ± 29 | 74.2 ± 3.8 | 193 ± 34
30 | CCS(=O)(=O)CCn1c([N+](=O)[O-])cnc1C [Tinidazole] | 92 ± 28 | 111 | 79.8 ± 12 | 88.6 | 101 ± 4.4 | 101 | 83.4 ± 14 | 81.2 ± 1.9 | 163 ± 1.9
31 | O=c1ncnc2[nH][nH]cc1-2 [Allopurinol] | 111 ± 8.6 | 132 | 94.3 ± 13 | 110 | 98.9 ± 12 | 103 | 84.5 ± 3.3 | 97.49 ± 0.5 | 122 ± 8.1
32 | CN1CCN2c3ccccc3Cc3ccccc3C2C1.Cl (stereo not drawn) [Mianserin HCl] | 124 ± 24 | 98.3 | 89.4 ± 4.5 | 95.9 | 90 ± 21 | 92.4 | 74.3 ± 4.9 | 73.1 ± 24 | 109 ± 3.4
33 | CCOC(=O)C1=C(C)NC(C)=C(C(=O)OCC)C1c1ccccc1C=CC(=O)OC(C)(C)C [Lacidipine] | 107.7 ± 0.7 | 98.1 | 86.5 ± 9.8 | 110 | 88.7 ± 2.9 | 85.7 | 77.1 ± 6.1 | 99.8 ± 1.2 | 133 ± 3.9
34 | Cc1nnc(NS(=O)(=O)c2ccc(N)cc2)s1 [Sulfamethizole] | 102 ± 17 | 119 | 91.2 ± 4.5 | 87 | 89.2 ± 14 | 114 | 81.2 ± 3.9 | 91.3 ± 4.2 | 88.3 ± 5
35 | Nc1cc(C(Cl)=C(Cl)Cl)c(S(N)(=O)=O)cc1S(N)(=O)=O [Clorsulon] | 107 ± 17 | 108 | 125 ± 47 | 106 | 194 ± 11 | 169 | 116 ± 11 | 112 ± 14 | 152 ± 7.4
36 | CC(=O)O.NC(N)=NN=Cc1c(Cl)cccc1Cl [Guanabenz Acetate] | 134 ± 24 | 122 | 83.5 ± 5.4 | 108 | 101 ± 12 | 158 | 76.9 ± 2.8 | 109 ± 16 | 110 ± 20
37 | O=C(NCC1CN(c2ccc(N3CCOCC3=O)cc2)C(=O)O1)c1ccc(Cl)s1 (stereo not drawn) [Rivaroxaban] | 114 ± 11 | 119 | 89.9 ± 3.4 | 105 | 130 ± 15 | 94.8 | 85.2 ± 13 | 109 ± 9 | 117 ± 15

— the supplement of paper PMC6992640
